We go through five compounds from PubChem BioAssay.

Molecules are shown by their SMILES. Several values for one entry are separate records, joined by “and”; a condition that tells them apart may be missing. Equal values may be shown once. Inconclusive results are not listed. For part of these data: Entries with a potency or affinity are not part of this list. A structure can be active in one record and inactive in another. Activity calls are given as the source filed them. Unless noted, how the calls were made is not given here.

A short description of assay [1]: antimalarial activity against Dd2 strain (AID 2302;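 active means growth inhibition above 50% at the single 2 µM test dose, taken to imply half-maximal potency below 2 µM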;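 further: 0% = DMSO untreated growth and 100% = chloroquine plus artemisinin killed control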). Particulars: P. falciparum Dd2 in RBCs, LDH growth readout, 72 h; at 2 µM; stronger effect = higher value.
The nature of assay [2]: human hepatoma cell viability loss – ATP luminescence, cytotoxicity control for P. falciparum antimalarial project, primary screen (AID 2303;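 active means inhibition above 50%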;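 further: 0% = DMSO wells and 100% = digitonin-killed cells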). Particulars: HepG2 viability, 24-48 h, at 10 µM, stronger effect = higher value.
In assay [3] the target is L-lactate dehydrogenase (Plasmodium falciparum (isolate CDC / Honduras)) (UniProt Q27743). Put plainly: PfLDH activity inhibition – cell lysate, 3D7 strain, counter-screen for P. falciparum growth inhibition project (AID 2304).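 Further: 0% = vehicle and 100% = reference inhibitor.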 Particulars: P. falciparum 3D7 crude extract, LDH APAD/NBT absorbance; at 2 µM; stronger effect = higher value. (Counterscreens check selectivity or assay interference.)

Assay [4] is described as follows: inhibition of 3D7 malaria parasite growth – strain 3D7 (AID 2306).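 Further: 0% = DMSO wells and 100% = chloroquine plus artemisinin control wells.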 Particulars: P. falciparum 3D7 erythrocytic growth, LDH absorbance, 72 h; at 2 µM; stronger effect = higher value.
In assay [5] the target is Calcium-dependent protein kinase 1 (Plasmodium falciparum (isolate 3D7)) (UniProt P62344). Briefly: PfCDPK1 kinase inhibitors, biochemical, TCAMS library (AID 1159585; cut-off not given, nearly all actives have IC50 up to about 0.98 µM;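 further: inhibitors leave more ATP so luminescence rises with inhibition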). Particulars: recombinant PfCDPK1, Kinase-Glo ATP depletion luminescence. On the technique in general: Kinase-Glo reads ATP consumption through a luciferase reaction.
Assay [6] has as its target Plasmodium falciparum protein kinase 6 (PK6, PF3D7_1337100) (UniProt Q8IDW1). Put plainly: PfPK6 kinase inhibitors, biochemical, TCAMS library (AID 1159586). Particulars: recombinant PfPK6, Kinase-Glo ATP depletion luminescence.
For assay [7], the target named is Protein kinase 7 (PK7), Plasmodium falciparum 3D7 (PF3D7_0213400) (UniProt Q7YTF7). Briefly: inhibition of Plasmodium PK7 catalytic activity – biochemical, TCAMS antimalarial set, Kinase-Glo luminescence (AID 1159587). Particulars: recombinant PfPK7, Kinase-Glo ATP depletion luminescence.
Assay [8] addresses Calcium-dependent protein kinase 4 (Plasmodium falciparum (isolate 3D7)) (UniProt Q8IBS5). Put plainly: PfCDPK4 kinase inhibitors, biochemical, TCAMS library (AID 1159588; cut-off not given, nearly all actives have IC50 up to about 0.91 µM). Particulars: recombinant PfCDPK4, Kinase-Glo ATP depletion luminescence.
Assay [9] can be described thus: P. berghei load reduction in hepatocytes – cell-based, HepG2, luciferase luminescence, HepG2 viability, primary screen (AID 624349; in the data active means parasite load remaining mostly below about 12%, no sharp cut-off; inactive means mostly above about 10%;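 further: 100% = mean of DMSO negative control wells on the same plate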). Particulars: P. berghei liver stage in HepG2, luciferase luminescence, concentration not given here; parasite load remaining: stronger effect = lower value; viability: measured here: HepG2 viability without parasites.
Assay [10] is described as follows: viability loss in pontine glioma line – cell-based, SU-DIPG-XVII, MIPE5.0, CellTiter-Glo, qHTS, dose response (AID 1347060; cut-off not given, nearly all actives have AC50 up to about 26 µM;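 on AC50: cells exposed to compound for 48 hours before viability readout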). Particulars: CellTiter-Glo ATP luminescence.
Assay [11] in a line: viability loss in pontine glioma line – cell-based, JHH-DIPG-1, MIPE4.0, CellTiter-Glo, qHTS, dose response (AID 1347062; cut-off not given, nearly all actives have AC50 up to about 27 µM;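 on AC50: cells exposed to compound for two days before readout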). Particulars: JHH-DIPG-1 viability, CellTiter-Glo ATP luminescence. A general note: ATP-based viability assays read luminescence as a measure of living cells.
The nature of assay [12]: viability loss in pontine glioma line – cell-based, SU-DIPG-IV, MIPE4.0, CellTiter-Glo, qHTS, dose response (AID 1347063; cut-off not given, nearly all actives have AC50 up to about 30 µM;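 further: compound exposure lasted 48 hours before the viability readout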). Particulars: CellTiter-Glo ATP luminescence.
The nature of assay [13]: viability loss in pontine glioma line – cell-based, SU-DIPG-XIII, MIPE5.0, CellTiter-Glo, qHTS, dose response (AID 1347064; cut-off not given, nearly all actives have AC50 up to about 23 µM;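 on AC50: cells exposed to compound for 48 hours before the viability read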). Particulars: CellTiter-Glo ATP luminescence.
Assay [14] is described as follows: viability loss in pontine glioma line – cell-based, SU-DIPG-XXV, MIPE5.0, CellTiter-Glo, qHTS, dose response (AID 1347065; cut-off not given, nearly all actives have AC50 up to about 26 µM;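 further: cells exposed to compound for 48 hours before ATP readout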). Particulars: CellTiter-Glo ATP luminescence.
The nature of assay [15]: growth inhibition of DIPG cells – cell-based, MIPE4.0 library, CellTiter-Glo luminescence, qHTS (AID 1347066; cut-off not given, nearly all actives have AC50 up to about 30 µM;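 further: cells exposed to compound for 48 hours before readout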). Particulars: SU-DIPG-VI viability, CellTiter-Glo ATP luminescence.
Assay [16] in a line: JHH-DIPG-1 glioma cell viability, MIPE5.0 library, CellTiter-Glo luminescence, qHTS (AID 1347067; cut-off not given, nearly all actives have AC50 up to about 26 µM;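 further: cells exposed to compound for 48 hours before readout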). Particulars: JHH-DIPG-1 glioma viability, CellTiter-Glo ATP luminescence.
Assay [17] in a line: growth inhibition of DIPG cells – cell-based, MIPE5.0 library, qHTS (AID 1347068; cut-off not given, nearly all actives have IC50 up to about 30 µM;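 on IC50: cells exposed to compound for 48 hours before viability readout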). Particulars: SU-DIPG-XXV viability.
Assay [18] is described as follows: viability loss with induced miR-34 in A549 – imaging, A549 dox-inducible miR-34, nuclei and caspase counts, primary screen (AID 1347080;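 active means compounds whose cell count with miR-34 switched on is under 0.7 times the count with it off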). Particulars: A549 miR-34 inducible, Hoechst nuclei count, 48 h.
Assay [19] is described as follows: MELAS cybrid and Rieske KO viability enhancers – cell-based, MELAS cybrids, Rieske KO mouse fibroblasts, CellTiter-Glo, primary screen (AID 1508586;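 active means mean z-score across replicates of 1.96 or higher in either the MELAS or the Rieske mutant cell line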;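 further: z relative to plate mean and SD of compound and empty wells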). Particulars: low glucose.
Assay [20] deals with NAD(+) hydrolase SARM1 (Homo sapiens) (UniProt Q6SZW1). Put plainly: blocking NAD cleavage by SARM1 SAM-TIR – cell lysate, NAD-Glo luminescence (AID 1508614;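 active means compound whose remaining NAD level is above about 45 nM, limit read from the data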). Particulars: SAM-TIR HEK293T lysate NADase, at 1 µM, stronger effect = higher value.
The target of assay [21] is Mitogen-activated protein kinase 7 (Homo sapiens) (UniProt Q13164). Put plainly: Gal4-ERK5 driven luciferase induction – cell-based, HTS, primary screen (AID 1508626;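 active means luciferase signal above three times the same-plate solvent-only control wells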;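 further: luciferase driven by Gal4-ERK5 fusion binding five Gal4 sites before minimal TATA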). Particulars: HeLa Gal4-ERK5 transactivation, 18 h, at 5 µM, stronger effect = higher value.
Assay [22] can be described thus: galactose survival enhancers in mitochondrial complex I cybrids – cell-based, galactose medium, ATP luminescence, primary screen (AID 1645843;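 active means z-score of at least 1.8 in each of two replicates, scored against plate mean and spread of sample wells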;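 further: positive z means more ATP and so rescue of galactose-driven cybrid death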). Particulars: complex I mutant cybrid cells, 72 h, stronger effect = higher value.
Assay [23] is described as follows: viability loss in pontine glioma line – cell-based, SU-DIPG-XIII, MIPE4.0, CellTiter-Glo, qHTS, dose response (AID 1347061; cut-off not given, nearly all actives have AC50 up to about 37 µM;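 further: cells exposed to compound for 48 hours before readout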). Particulars: CellTiter-Glo ATP luminescence.
[24] abbreviates: stronger effect = lower value, cell number ratio, induced over uninduced.
The mark [25] stands for this setting: measured here: relative caspase fold change +Dox/-Dox.
[26] abbreviates: measured here: total cells with miR-34 induction, stronger effect = lower value.
Setting [27] is: measured here: total cells without miR-34 induction.
Setting [28] is: MELAS cybrid survival, CellTiter-Glo 48 h, stronger effect = higher value.
Setting [29] is: Rieske KO mouse fibroblast survival, CellTiter-Glo 72 h.

L-lactate dehydrogenase (Plasmodium falciparum (isolate CDC / Honduras)), sequence (Q27743 whole entry, looked up): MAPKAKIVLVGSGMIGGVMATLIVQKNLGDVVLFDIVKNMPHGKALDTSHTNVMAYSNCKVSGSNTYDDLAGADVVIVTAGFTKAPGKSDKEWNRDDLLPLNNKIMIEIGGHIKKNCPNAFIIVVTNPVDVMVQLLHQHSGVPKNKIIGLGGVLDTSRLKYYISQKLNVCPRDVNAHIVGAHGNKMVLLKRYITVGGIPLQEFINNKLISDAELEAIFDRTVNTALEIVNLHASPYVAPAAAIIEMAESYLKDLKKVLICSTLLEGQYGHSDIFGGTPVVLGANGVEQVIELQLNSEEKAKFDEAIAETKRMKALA
Calcium-dependent protein kinase 4 (Plasmodium falciparum (isolate 3D7)), sequence (Q8IBS5 whole entry, looked up): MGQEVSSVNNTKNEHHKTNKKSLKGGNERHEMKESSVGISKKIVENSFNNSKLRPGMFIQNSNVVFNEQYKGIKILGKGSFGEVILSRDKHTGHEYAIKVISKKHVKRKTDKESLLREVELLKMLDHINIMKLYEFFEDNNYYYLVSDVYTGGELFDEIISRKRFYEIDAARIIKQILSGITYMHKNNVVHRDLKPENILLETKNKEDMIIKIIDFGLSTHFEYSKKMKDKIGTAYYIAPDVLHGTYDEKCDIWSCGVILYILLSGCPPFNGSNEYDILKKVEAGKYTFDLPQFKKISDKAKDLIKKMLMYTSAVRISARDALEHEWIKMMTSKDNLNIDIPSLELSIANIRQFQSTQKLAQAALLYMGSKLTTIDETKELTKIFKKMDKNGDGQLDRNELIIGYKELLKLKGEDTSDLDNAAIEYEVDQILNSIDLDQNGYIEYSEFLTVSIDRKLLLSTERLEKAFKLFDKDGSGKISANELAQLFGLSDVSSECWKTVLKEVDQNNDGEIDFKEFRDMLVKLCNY
Calcium-dependent protein kinase 1 (Plasmodium falciparum (isolate 3D7)), sequence (P62344 whole entry, looked up): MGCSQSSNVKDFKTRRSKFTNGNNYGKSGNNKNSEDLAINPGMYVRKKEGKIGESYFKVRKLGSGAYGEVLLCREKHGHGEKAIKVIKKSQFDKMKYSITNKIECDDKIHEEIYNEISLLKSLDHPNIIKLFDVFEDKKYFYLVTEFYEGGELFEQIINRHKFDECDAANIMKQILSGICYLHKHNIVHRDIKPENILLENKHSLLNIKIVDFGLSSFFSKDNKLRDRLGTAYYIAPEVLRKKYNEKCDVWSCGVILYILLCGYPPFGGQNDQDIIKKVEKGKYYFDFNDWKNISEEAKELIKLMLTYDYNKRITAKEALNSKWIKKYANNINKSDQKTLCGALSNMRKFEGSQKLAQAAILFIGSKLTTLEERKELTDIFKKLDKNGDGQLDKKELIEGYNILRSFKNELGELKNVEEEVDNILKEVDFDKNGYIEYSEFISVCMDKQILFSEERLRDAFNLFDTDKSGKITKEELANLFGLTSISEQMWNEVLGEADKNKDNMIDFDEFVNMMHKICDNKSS
Protein kinase 7 (PK7), Plasmodium falciparum 3D7 (PF3D7_0213400), sequence (Q7YTF7 1-343): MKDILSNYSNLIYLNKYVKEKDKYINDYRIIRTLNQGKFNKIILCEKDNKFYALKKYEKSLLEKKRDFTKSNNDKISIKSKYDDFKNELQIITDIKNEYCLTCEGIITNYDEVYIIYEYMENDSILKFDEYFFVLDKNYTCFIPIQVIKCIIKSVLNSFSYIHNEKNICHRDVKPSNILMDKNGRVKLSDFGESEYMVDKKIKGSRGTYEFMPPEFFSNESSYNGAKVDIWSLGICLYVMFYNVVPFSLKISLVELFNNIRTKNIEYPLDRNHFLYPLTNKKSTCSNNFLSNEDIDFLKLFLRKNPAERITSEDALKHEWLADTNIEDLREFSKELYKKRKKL
Plasmodium falciparum protein kinase 6 (PK6, PF3D7_1337100), sequence (Q8IDW1 1-305): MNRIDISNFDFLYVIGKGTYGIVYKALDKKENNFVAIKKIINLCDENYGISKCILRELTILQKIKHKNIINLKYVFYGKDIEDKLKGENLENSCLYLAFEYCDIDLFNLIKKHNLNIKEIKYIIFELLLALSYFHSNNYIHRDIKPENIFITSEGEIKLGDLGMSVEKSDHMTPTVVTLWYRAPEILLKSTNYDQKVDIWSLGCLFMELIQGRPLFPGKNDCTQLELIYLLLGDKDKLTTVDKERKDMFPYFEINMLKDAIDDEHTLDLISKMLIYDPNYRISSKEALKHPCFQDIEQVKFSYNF
NAD(+) hydrolase SARM1 (Homo sapiens), sequence (Q6SZW1 whole entry, looked up, the tested form may be a part): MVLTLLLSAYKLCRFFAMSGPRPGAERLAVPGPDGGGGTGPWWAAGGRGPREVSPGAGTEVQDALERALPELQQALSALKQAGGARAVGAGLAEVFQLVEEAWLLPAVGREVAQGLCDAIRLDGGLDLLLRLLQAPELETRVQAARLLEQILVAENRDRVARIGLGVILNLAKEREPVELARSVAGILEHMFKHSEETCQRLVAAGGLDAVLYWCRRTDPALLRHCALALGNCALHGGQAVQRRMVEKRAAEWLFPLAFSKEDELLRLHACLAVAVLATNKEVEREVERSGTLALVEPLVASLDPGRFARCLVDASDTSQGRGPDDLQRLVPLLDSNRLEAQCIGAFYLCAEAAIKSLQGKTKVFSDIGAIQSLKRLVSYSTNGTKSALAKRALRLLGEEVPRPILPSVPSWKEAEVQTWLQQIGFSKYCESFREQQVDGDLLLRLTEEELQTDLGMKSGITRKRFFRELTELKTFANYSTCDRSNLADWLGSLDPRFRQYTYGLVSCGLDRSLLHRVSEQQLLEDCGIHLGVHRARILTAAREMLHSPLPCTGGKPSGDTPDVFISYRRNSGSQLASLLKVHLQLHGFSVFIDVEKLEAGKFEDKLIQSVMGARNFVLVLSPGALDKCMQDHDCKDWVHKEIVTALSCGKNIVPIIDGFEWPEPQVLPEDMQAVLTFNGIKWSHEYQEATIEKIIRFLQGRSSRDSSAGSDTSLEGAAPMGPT
Mitogen-activated protein kinase 7 (Homo sapiens), sequence (Q13164 whole entry, looked up, the tested form may be a part): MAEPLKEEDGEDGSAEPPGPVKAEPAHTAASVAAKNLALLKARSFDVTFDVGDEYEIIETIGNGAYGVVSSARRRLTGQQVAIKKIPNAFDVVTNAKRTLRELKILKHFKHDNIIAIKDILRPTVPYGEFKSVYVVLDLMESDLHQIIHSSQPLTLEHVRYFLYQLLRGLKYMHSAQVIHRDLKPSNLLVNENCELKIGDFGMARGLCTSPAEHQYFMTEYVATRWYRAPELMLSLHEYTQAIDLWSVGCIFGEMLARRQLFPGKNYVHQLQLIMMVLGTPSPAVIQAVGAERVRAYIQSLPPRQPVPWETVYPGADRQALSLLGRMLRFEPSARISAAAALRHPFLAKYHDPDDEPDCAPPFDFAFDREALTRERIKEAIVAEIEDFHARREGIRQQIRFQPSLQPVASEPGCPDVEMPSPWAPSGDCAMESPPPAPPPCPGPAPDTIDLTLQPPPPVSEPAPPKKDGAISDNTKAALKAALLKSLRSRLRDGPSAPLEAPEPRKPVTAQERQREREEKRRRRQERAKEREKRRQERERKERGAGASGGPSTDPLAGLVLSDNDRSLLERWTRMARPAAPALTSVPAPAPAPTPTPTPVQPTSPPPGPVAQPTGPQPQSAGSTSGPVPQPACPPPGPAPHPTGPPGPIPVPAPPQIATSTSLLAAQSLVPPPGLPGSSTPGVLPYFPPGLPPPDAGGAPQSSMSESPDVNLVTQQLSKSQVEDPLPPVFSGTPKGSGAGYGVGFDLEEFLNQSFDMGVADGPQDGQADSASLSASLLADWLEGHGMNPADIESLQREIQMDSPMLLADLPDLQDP

`COc1ccc(Cl)cc1S(=O)(=O)Nc1cccc(CCN2CCC(N3CCCCC3)CC2)c1`: the growth inhibition in [1] is 9% (inactive); in assay [4] it was 101% (active). Also, the inhibition in [2] is 33% (inactive); in assay [3], 4% (inactive). The outcome in assay [5], in assay [6], in [7] and in assay [8] was inactive.
`C=C[C@H]1CN2CC[C@H]1C[C@H]2[C@H](O)c1ccnc2ccc(OC)cc12`: the growth inhibition is 99% (active) and 22% (inactive) and 79% (active) in assay [1]; 100% (active) and 97% (active) and 99% (active) in [4]. Moreover, the inhibition in assay [2] was 13% (inactive) and -12% (inactive) and -6% (inactive); in assay [3], -4% (inactive) and -7% (inactive). Further, the parasite load remaining in assay [9] is 49.1% (inactive). The viability in assay [9] is 193%. The outcome in [5], in [6], in assay [7], in [8], in assay [10] and in [11] was inactive. Besides, the result in assay [12], in assay [13], in assay [14], in assay [15], in assay [16] and in assay [17] was inactive. For the same compound, the fold change in [18] (setting [24]) was 0.942 (inactive); in [18] (setting [25]) it was 0.791. The cell count is 9260 in assay [18] (setting [26]) and 9830 in [18] (setting [27]). In addition, the z-score was -0.0548 (inactive) in assay [19] (setting [28]), 1.17 in assay [19] (setting [29]) and -0.735 (inactive) in assay [22]. For the same compound, the remaining NAD in [20] was 10 nM (inactive). Further, in assay [21], the luciferase signal was 140 AU (inactive).
For `CN(C)CCCSc1ccccc1NC(=O)C=Cc1ccccc1`, the growth inhibition in assay [1] was -3% (inactive); in [4] it was 85% (active). The inhibition in assay [2] is -4% (inactive); in [3] it was -5% (inactive). Moreover, the result in [5], in [6], in assay [7] and in [8] was inactive. The fold change in [18] (setting [24]) was 0.957 (inactive); in assay [18] (setting [25]), 1.81. Also, the cell count in [18] (setting [26]) amounted to 8880; in [18] (setting [27]), 9280. For the same compound, in [22], the z-score was -0.13 (inactive).
Consider `Cc1ccc2c(NN=Cc3cccc(F)c3)cc(C)nc2c1`, for which the results for the growth inhibition in assay [1] and in assay [4] were 66% (active) and 96% (active), respectively. Moreover, the inhibition was 34% (inactive) in [2] and -2% (inactive) in [3]. Besides, the outcome in assay [5], in assay [6], in assay [7] and in assay [8] was inactive.
With `CCS(=O)(=O)Nc1ccc2[nH]c(O)c(C(=Nc3ccc(CN4CCCCC4)cc3)c3ccccc3)c2c1`, the results for the growth inhibition in [1] and in [4] were 74% (active) and 87% (active), respectively. The inhibition in assay [2] was 53% (active); in assay [3], 6% (inactive). Besides, the outcome in [5], in [6], in assay [7] and in [8] was inactive. Moreover, the AC50 was 263 nM (active) in assay [10]; 662 nM (active) in [23]; 5900 nM (active) in [11]; 5900 nM (active) in [12]; 263 nM (active) in [13]; 83.3 nM (active) in assay [14]. For the same compound, the AC50 in assay [16] was 742 nM (active). For the same compound, the IC50 in [17] is 468 nM (active). The fold change in [18] (setting [24]) was 1 (inactive); in [18] (setting [25]), 0.435. Besides, the cell count amounted to 720 in [18] (setting [26]) and 718 in [18] (setting [27]). Besides, the figures for the z-score in assay [19] (setting [28]) and in assay [19] (setting [29]) were 0.158 (inactive) and -2.81, respectively.

The inhibition is the change of the read-out against control, counted positive when it falls. One may read the viability as a read-out of living cells in per cent, often relative to untreated cells. The term AC50 denotes the concentration giving half of the maximal activity seen. As usually defined, the IC50 is the midpoint of a concentration-inhibition curve.
